According to publication PMC5540273 (PLoS ONE, 2017):
Like-named read-outs stand apart in the source and are kept apart here.

Legend:
ERK1 = test system: T1, ERK1; details: concentration: 1 μM, replicates: in singlicate; n = 1
T1 construct: gene MAPK3

ERK2 = test system: T2, ERK2; details: concentration: 1 μM, replicates: in singlicate; n = 1
T2 construct: gene MAPK1

ERK3 = test system: T3, ERK3; details: concentration: 1 μM, replicates: in singlicate; n = 1
T3 construct: gene MAPK6

ERK4 = test system: T4, ERK4; details: concentration: 1 μM, replicates: in singlicate; n = 1
T4 construct: gene MAPK4

ERK5 = test system: T5, ERK5; details: concentration: 1 μM, replicates: in singlicate; n = 1
T5 construct: gene MAPK7

ERK8 = test system: T6, ERK8; details: concentration: 1 μM, replicates: in singlicate; n = 1
T6 construct: gene MAPK15

ERN1 = details: concentration: 1 μM, replicates: in singlicate; n = 1
FAK = test system: T7, FAK; details: n = 1
T7 construct: gene PTK2

FER = details: concentration: 1 μM, replicates: in singlicate; n = 1
FES = details: concentration: 1 μM, replicates: in singlicate; n = 1
[1] = concentration: 1 μM, replicates: in singlicate
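Also: KINOMEscan kinase panel screen.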

SMILES | %Inh (ERK1) | %Inh (ERK2) | %Inh (ERK3) | %Inh (ERK4) | %Inh (ERK5) | %Inh (ERK8) | %Inh (ERN1) | %Inh (FAK; [1]) | %Inh (FER) | %Inh (FES) | %Inh (FAK; 1 µM)
Cc1ccc(Nc2ccnc(Nc3ccc(C)c(F)c3)n2)cc1O.Cl [GW582868] | 0% | 0% | 0% | 0% | 26% | 43% | 0% | 0% | 1% | 0% | 
O=C(Nc1n[nH]c2nc(-c3ccccc3O)ccc12)C1CC1 [SB-711880] | 0% | 0% | 0% | 0% | 0% | 82% | 0% | 0% | 0% | 0% | 
Cc1ccc(NC(=O)c2cccc(N3CCCCC3)c2)cc1-c1ccc(C(=O)NCC2CC2)cc1 [GSK1917008] | 2% | 0% | 100% | 23% | 0% | 51% | 17% | 15% | 16% | 21% | 
Cc1ccccc1CC(=O)N1CCc2cc(-c3cn(C)c4ncnc(N)c34)ccc21 [GSK2603346] | 0% | 0% | 0% | 0% | 0% | 30% | 1% | 0% | 17% | 0% | 
Cn1cc(-c2ccc3c(c2)CCN3C(=O)Cc2cc(F)cc(C(F)(F)F)c2)c2c(N)ncnc21 [GSK2635225] | 15% | 0% | 0% | 24% | 0% | 8% | 6% | 11% | 34% | 0% | 
Cc1ccc(O)cc1Nc1ccnc2cc(-c3ccc(CN4CCCCC4)o3)ccc12 [GW557777] | 0% | 0% | 0% | 8% | 20% | 0% | 23% | 0% | 11% | 7% | 
Cl.N#CCc1ccc(Nc2nccc(Nc3ccc(Oc4ccccc4)cc3)n2)cc1 [GW639905] | 0% | 0% | 0% | 0% | 0% | 35% | 10% | 0% | 0% | 0% | 
COc1cc(Nc2nccc(N3CCC(NC(=O)Nc4ccc5c(c4)OCO5)C3)n2)cc(OC)c1OC (centres unmarked) [GSK1379766] | 0% | 0% | 0% | 0% | 0% | 0% | 0% | 0% | 11% | 0% | 
Nc1cccc(-c2ccc3c(N)n[nH]c3c2)c1 [GSK2193613] | 0% | 0% | 11% | 14% | 0% | 15% | 4% | 16% | 11% | 16% | 
CS(=O)(=O)c1cccc(CNc2nc(Nc3ccc4c(c3)CCC(=O)N4)ncc2C(F)(F)F)c1 | 0% | 17% | 0% | 0% | 15% | 90% | 0% |  | 0% | 12% | 100%
CNc1nccc(-c2ccc3c(N)n[nH]c3c2)n1 [GSK2206003] | 3% | 0% | 0% | 32% | 9% | 28% | 4% | 0% | 25% | 1% | 
COc1ccc(C2=C(Nc3cccc(O)c3)C(=O)NC2=O)cc1 [SB-390766] | 0% | 0% | 6% | 22% | 100% | 15% | 20% | 98.1% | 0% | 0% | 
CCNc1nccc(-c2c(-c3ccc(F)cc3)ncn2C2CCN(C)CC2)n1 | 0% | 0% | 0% | 0% | 0% | 4% | 100% | 0% | 0% | 0% | 
COc1cccc(NC(=O)NCCNc2ccnc(Nc3ccc(F)cc3)n2)c1 [GSK1379879] | 0% | 0% | 4% | 25% | 0% | 0% | 0% | 0% | 8% | 0% | 
O=C(Nc1n[nH]c2nc(-c3ccccc3)ccc12)C1CC1 [SB-708999] | 0% | 3% | 46% | 0% | 0% | 99.5% | 0% | 0% | 5% | 5% | 
Nc1ncc(-c2cn[nH]c2)c2scc(-c3ccc4c(c3)CCN4C(=O)Cc3ccccc3)c12 [GSK2593067] | 3% | 3% | 0% | 0% | 0% | 10% | 0% | 0% | 29% | 0% | 
Cc1ccc(NC(=O)c2ccc(Cl)c(Cl)c2)cc1-c1ccc(C(=O)Nc2ccncc2)cc1 [GSK1398460] | 5% | 2% | 0% | 13% | 0% | 0% | 0% | 0% | 34% | 0% | 
Cc1ccc(-c2ccc3occ(-c4ccc(S(C)=O)cc4)c3c2)nn1 (centres unmarked) | 0% | 7% | 0% | 0% | 0% | 1% | 1% | 0% | 0% | 5% | 
O=C(O)C(F)(F)F.O=c1[nH]ccc2nc(N[C@@H]3CCNC3)nc(Nc3cc(Cl)cc(Cl)c3)c12 [GSK2188764] | 41% | 51% | 6% | 37% | 41% | 15% | 28% | 41% | 55% | 0% | 
Cc1ccc(O)cc1Nc1ccnc2ccc(C(C)(C)C)cc12 [GW856805] | 2% | 0% | 9% | 6% | 9% | 13% | 27% | 34% | 21% | 12% | 
COC(=O)Nc1nc2ccc(Oc3ccc(NC(=O)Nc4cc(C(F)(F)F)ccc4F)cc3)cc2[nH]1.Cl [GW654607] | 0% | 6% | 16% | 0% | 0% | 97.6% | 10% | 0% | 0% | 0% | 
COc1ccc(C)c(Nc2ccnc(Nc3ccc(-c4cnc[nH]4)cc3)n2)c1.Cl [GW784041] | 0% | 9% | 16% | 0% | 0% | 4% | 0% | 0% | 2% | 2% | 

SMILES | %Inh (ERK1) | %Inh (ERK2) | %Inh (ERK3) | %Inh (ERK4) | %Inh (ERK5) | %Inh (ERK8) | %Inh (ERN1) | %Inh (FAK; [1]) | %Inh (FER) | %Inh (FES) | %Inh (FAK; 1 µM)
CC(C)NCC(Cc1ccccc1)NC(=O)c1cc(Br)c(-c2ccnc3[nH]ccc23)s1.Cl.Cl (centres unmarked) [GSK1383281] | 11% | 0% | 0% | 0% | 0% | 2% | 0% | 20% | 0% | 0% | 
CCOc1nccc(-c2c(-c3ccc(F)cc3)ncn2C2CCNCC2)n1 [SB-249175] | 0% | 0% | 26% | 13% | 12% | 2% | 1% | 0% | 9% | 0% | 
Fc1cc(Cl)ccc1Nc1ccnc2cc(-c3ccc(CN4CCSCC4)o3)ccc12 [GW560106] | 17% | 0% | 0% | 0% | 0% | 0% | 6% | 0% | 37% | 0% | 
COc1cccc(C2=C(Nc3cccc(O)c3)C(=O)NC2=O)c1 [SB-390771] | 3% | 0% | 6% | 26% | 0% | 16% | 0% | 0% | 0% | 2% | 
Cl.Cl.NCC(NC(=O)c1cc(-c2cccnc2)c(-c2ccnc3[nH]ccc23)s1)c1ccccc1 (centres unmarked) [GSK1323434] | 0% | 8% | 3% | 33% | 0% | 16% | 6% | 0% | 50% | 44% | 
O=C(Nc1n[nH]c2nc(-c3cccc(O)c3)ccc12)C1CC1 [SB-711805] | 0% | 0% | 0% | 0% | 47% | 42% | 0% | 0% | 36% | 0% | 
Cl.O=C(Nc1ccc(Oc2ccc3[nH]c(NC(=O)c4ccco4)nc3c2)cc1)Nc1cc(C(F)(F)F)ccc1F [GW683134] | 0% | 0% | 0% | 14% | 0% | 82% | 0% | 0% | 0% | 0% | 
Cc1ccc(NC(=O)c2ccnc(N3CCCCC3)c2)cc1-c1ccc(C(=O)NCC2CC2)cc1 [GW775610] | 37% | 9% | 0% | 21% | 6% | 0% | 70% | 0% | 4% | 4% | 
Nc1ncc(-c2ccc3nccc(-c4ccncc4)c3c2)cc1S(=O)(=O)N1CCCCC1 [GSK1693850] | 0% | 0% | 0% | 13% | 11% | 38% | 1% | 0% | 32% | 0% | 
Nc1ncnc2scc(-c3ccc(NC(=O)Cc4cc(F)ccc4F)cc3)c12.O=C(O)C(F)(F)F [SB-731254-M] | 0% | 0% | 0% | 11% | 28% | 0% | 34% | 4% | 4% | 0% | 
CN(C)CCNS(=O)(=O)c1ccc(-c2ccnc3[nH]ccc23)cc1 [GSK977620] | 2% | 1% | 3% | 10% | 0% | 0% | 8% | 0% | 41% | 0% | 
Cc1ccc(C)c(NC(=O)Nc2ccc(C)c(-c3ccc(C(=O)Nc4ccncc4)cc3)c2)c1 [GSK1398473] | 0% | 16% | 9% | 28% | 0% | 0% | 0% | 0% | 13% | 0% | 
NCCC(NC(=O)c1cc(Br)c(-c2ccnc3[nH]ccc23)s1)c1ccccc1.O=C(O)C(F)(F)F.O=C(O)C(F)(F)F (centres unmarked) [GSK1307810] | 4% | 0% | 7% | 0% | 0% | 33% | 22% | 9% | 3% | 0% | 
COC(=O)Nc1nc2ccc(Oc3ccc(CC(=O)Nc4cc(C(F)(F)F)ccc4F)cc3)cc2[nH]1 [GW680903] | 0% | 0% | 0% | 7% | 0% | 0% | 0% | 0% | 0% | 0% | 
CC(C)(C)c1ccc(C(=O)Nc2cn3cc(-n4ccnc4)ccc3n2)cc1 | 0% | 13% | 10% | 5% | 19% | 0% | 25% | 7% | 0% | 0% | 
COc1cc(Nc2nccc(N3CCC(NS(=O)(=O)c4ccc(NC(C)=O)cc4)CC3)n2)cc(OC)c1OC [GSK1379825] | 0% | 0% | 83% | 0% | 0% | 29% | 0% | 0% | 6% | 48% | 
Cl.Cl.NC(CNC(=O)c1cc(Br)c(-c2ccnc3[nH]ccc23)s1)c1ccccc1 (centres unmarked) [GSK1322949] | 4% | 0% | 4% | 27% | 0% | 24% | 13% | 83% | 10% | 0% | 
CCNC(=O)/C=C/c1n[nH]c2cc(Sc3ccccc3C(=O)NC)ccc12 | 8% | 43% | 13% | 15% | 3% | 28% | 15% | 0% | 4% | 24% | 
CC(=O)Nc1cn2nc(Oc3cccc(NC(=O)c4cccc(C(F)(F)F)c4)c3)ccc2n1 | 0% | 0% | 0% | 0% | 0% | 19% | 0% | 13% | 3% | 0% | 
Cn1cc(-c2ccc3c(c2)CCN3C(=O)Cc2cc(F)cc(F)c2F)c2c(N)ncnc21 [GSK2634140] | 9% | 9% | 0% | 0% | 0% | 0% | 11% | 5% | 39% | 0% | 
CN(C)CCOc1ccc(-c2cc(-c3ccc(Cl)c(O)c3)c(-c3ccncc3)[nH]2)cc1.Cl.Cl [SB-684387] | 0% | 0% | 0% | 40% | 13% | 7% | 39% | 0% | 10% | 10% | 
Cc1cc(-c2ccnc(Nc3cccc(C#N)c3)n2)cc(C)c1O [GSK1440913] | 0% | 0% | 75% | 1% | 0% | 99.1% | 0% | 0% | 7% | 28% | 
